Bioassay records: PubChem BioAssay, Broad Institute
PAX8 inh HTS: inhibitors of PAX8-driven TPO luciferase reporter, primary screen, RMG-I cells, single concentration; SteadyGlo, 24 h; inhibition, % at 12.6 µM; hit rate 1.2% among 360,000;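 active = mean replicate inhibition at least 60% with every replicate also reaching 60%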;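 note: luciferase light reporting Pax8 driven TPO promoter activity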
EWS-Fli block: EWS/Fli-driven NR0B1 reporter inhibitors, primary screen, A673 cells, NR0B1 luciferase, luminescence, MLPCN library | viability-normalised | inhibition, % at 12.6 µM | hit rate 0.67% among 350,000;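 active = mean inhibition of at least 50% after viability correction, with every replicate also passing that limit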;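 note: firefly luciferase signal divided by Alamar Blue viability fluorescence both relative to DMSO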
MITF TRPM1 HTS: activators of MITF-driven TRPM1 promoter reporter, primary screen, cell-based, SK-MEL-5, luciferase, single point | SK-MEL-5 TRPM1-promoter luciferase, 24 h; % of positive control, neutral wells = 0 | activation, % at 12.5 µM | hit rate 0.75% among 300,000;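 active = mean activation of at least 80% with every replicate also reaching 80%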
esBAF inh: Bmi1 luciferase reporter increase in mESCs, primary screen, esBAF inhibitor project, mouse ES cells, Bmi1 luciferase knock-in, single point. 24 h; 100% = twice the neutral-well signal. reporter increase, % at 12.5 µM. hit rate 2% among 350,000; in the data active = activation above about 40%;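 note: a rise in the Bmi1 reporter signal indicates esBAF inhibition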
Wnt act: Wnt/beta-catenin pathway activators, primary screen, cell-based, plate reader, single point; hit rate 1.2% among 300,000; Wnt/beta-catenin reporter cell assay, activator; activation, % at 9.35 µM; in the data active = activation above about 30%, passing the limit was not always enough
TRPM1 prom inh: inhibitors of MITF-dependent TRPM1 promoter reporter, primary screen, cell-based, SK-MEL-5, single point, luciferase; hit rate 0.83% among 330,000; inhibition, % at 12.5 µM; SK-MEL-5 TRPM1 promoter luciferase, 24 h;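 active = mean inhibition across replicates of 60% or more, whatever share of single replicates reaches that level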
Of the large screens only hits and unclear results are named; the others gave an inactive call. Rows were chosen to be rich in hits. Some 4% of all compounds tested hit in one or more screens of this group.

Cc1cc(C)c(C#N)c(SCC2COc3ccccc3O2)n1 (stereo not drawn)	none (no result: PAX8 inh HTS, EWS-Fli block)
COc1ccc(S(=O)(=O)N(C)C[C@H]2Oc3c(NS(C)(=O)=O)cccc3C(=O)N([C@H](C)CO)C[C@H]2C)cc1	none (no result: PAX8 inh HTS, MITF TRPM1 HTS, Wnt act, TRPM1 prom inh)
c1ccc(-n2ncc3c(NCc4ccccn4)ncnc32)cc1	none (no result: PAX8 inh HTS)
CCCc1cn([C@@H]2C[C@@H]3O[C@H](CO)CC[C@@H]3O[C@@H]2CCc2ccc(-c3cccc(OC)c3)cc2)nn1	none (no result: EWS-Fli block, MITF TRPM1 HTS, esBAF inh, Wnt act, TRPM1 prom inh)
COc1ccccc1NC(=O)c1ccc2[nH]c(C)c(C)c2c1	esBAF inh 66, Wnt act 40
Clc1ccc(CSc2ccc(-c3ccco3)nn2)cc1	none (no result: esBAF inh)
CCNC(=O)C[C@H]1CC[C@H]2[C@@H](COc3ccc(NC(=O)c4cc(C)on4)cc3C(=O)N2C)O1	none (no result: MITF TRPM1 HTS, Wnt act, TRPM1 prom inh)
C[C@H](CO)N1C[C@H](C)[C@H](CN(C)C(=O)Nc2cccc3ccccc23)Oc2ccc(NC(=O)CCC(F)(F)F)cc2C1=O	none (no result: MITF TRPM1 HTS, Wnt act, TRPM1 prom inh)
CC(C)(C)NC(=O)c1ccc2c(c1)C(=O)N(C1CCCCC1)C2=O	esBAF inh 43 (no result: EWS-Fli block)
CCCNC(=O)OCCC12CC3CC(CC(C3)C1)C2	esBAF inh 56, Wnt act inconclusive
COc1nccnc1NS(=O)(=O)c1ccc(NC(=S)NC(=O)/C=C/c2ccc(F)cc2)cc1	none (no result: esBAF inh)
O=C(Cn1ncc(Cl)c(Cl)c1=O)NC(=O)NC1CCCCC1	PAX8 inh HTS 91, EWS-Fli block 62, TRPM1 prom inh 115 (no result: MITF TRPM1 HTS, esBAF inh)
Nc1c(-c2ccc(Cl)cc2)cnn1-c1cccc([N+](=O)[O-])c1	esBAF inh 64 (no result: EWS-Fli block, MITF TRPM1 HTS, Wnt act)
CCC(=O)Nc1cc(=O)[nH]c2nc(-c3ccc(Cl)cc3)nn12	Wnt act 39
Cc1ccc(OCC(=O)NC(=S)Nc2ccccn2)c(Br)c1	EWS-Fli block 52 (no result: esBAF inh)
C[C@H](CO)N1C[C@H](C)[C@@H](CN(C)Cc2ccc3c(c2)OCO3)Oc2c(NC(=O)Nc3ccc(C(F)(F)F)cc3)cccc2C1=O	none (no result: PAX8 inh HTS, MITF TRPM1 HTS, Wnt act, TRPM1 prom inh)
O=C(Cc1nc(=O)c2ccccc2s1)Nc1ccccc1	esBAF inh 62.1 (no result: PAX8 inh HTS, EWS-Fli block, MITF TRPM1 HTS, Wnt act)
C[C@@H]1CCCCO[C@H](CN(C)Cc2ccncc2)[C@H](C)CN([C@@H](C)CO)C(=O)c2cc(NC(=O)NC3CCCCC3)ccc2O1	PAX8 inh HTS 82.8, EWS-Fli block 56.0 (no result: MITF TRPM1 HTS, Wnt act, TRPM1 prom inh)
NNc1nc(Nc2ccccc2)nc(Nc2ccccc2)n1	none
COc1ccc(CN(C)C[C@H]2OCCCC[C@@H](C)Oc3ccc(NC(=O)Nc4ccccc4)cc3C(=O)N([C@H](C)CO)C[C@H]2C)cc1	none (no result: MITF TRPM1 HTS, Wnt act, TRPM1 prom inh)
CCOC(=O)c1sc(NC(=O)Nc2ccccc2F)nc1C	none (no result: EWS-Fli block)
CO[C@H]1CN(C)C(=O)c2cc(NC(=O)CC(F)(F)F)ccc2OC[C@H](C)N(CC2CC2)C[C@@H]1C	none (no result: MITF TRPM1 HTS, esBAF inh, Wnt act, TRPM1 prom inh)
Nc1ccc2ccccc2c1[N+](=O)[O-]	none
CCC(=O)N1CC2(C1)[C@H](c1ccccc1)[C@H](CO)N2Cc1cc(F)ccc1F	none (no result: PAX8 inh HTS, MITF TRPM1 HTS, esBAF inh, Wnt act, TRPM1 prom inh)
C=CCC[C@H](Cc1ccc(F)cc1)C(=O)OC[C@@H](Cc1c[nH]c2ccccc12)NC(=O)[C@@H](CC=C)CC(=O)N(CCO)Cc1ccccc1	PAX8 inh HTS 83.6
N#C/C(=C\c1ccc(OCc2cccc(C(=O)O)c2)cc1)C(=O)NCc1ccco1	Wnt act 39 (no result: esBAF inh)
O=C(O)c1ccc(Nc2nc(-c3cc4ccccc4oc3=O)cs2)cc1O	none (no result: esBAF inh)
COc1ccc(Nc2n[nH]c(C)c2[N+](=O)[O-])cc1	Wnt act 35 (no result: esBAF inh)
CCN1[C@@H]2c3ccc(-c4cccc(F)c4)c(=O)n3C[C@@H]2[C@@H](CO)[C@@H]1C(=O)OC	none (no result: PAX8 inh HTS, MITF TRPM1 HTS, esBAF inh, Wnt act, TRPM1 prom inh)
O=S(=O)(N[C@@H]1CC[C@H](CCn2cc(Cc3ccccc3)nn2)O[C@H]1CO)c1ccccc1F	none (no result: PAX8 inh HTS, EWS-Fli block, MITF TRPM1 HTS, Wnt act, TRPM1 prom inh)
COc1ccc(CCNC(=O)C2CC(c3cccc([N+](=O)[O-])c3)=NO2)cc1 (stereo not drawn)	esBAF inh 70
COc1ccc(CN(C)C[C@@H]2Oc3ccc(NC(=O)Nc4c(C)noc4C)cc3C(=O)N([C@@H](C)CO)C[C@@H]2C)cc1	none (no result: MITF TRPM1 HTS, Wnt act, TRPM1 prom inh)
O=C(c1cc(-c2ccccc2O)on1)N1CCOCC1	MITF TRPM1 HTS 96.2, esBAF inh 50.7, Wnt act 35.4
COc1ccc(C2=[N+]([O-])C(C)(C)C(c3ccccc3)=N2)cc1	none
CCC(=O)N1C[C@H](C)[C@H](OC)CN(C)C(=O)c2cc(NC(=O)NC(C)C)ccc2OC[C@@H]1C	none (no result: PAX8 inh HTS, MITF TRPM1 HTS, Wnt act, TRPM1 prom inh)
COc1ccc(C(=O)N/N=C/c2ccc(OC)c(CN3CCN(c4ccc(F)cc4)CC3)c2)cc1	PAX8 inh HTS 144.0 (no result: esBAF inh)
Nc1ccccc1-c1nnc(-c2ccc(-c3ccccc3)cc2)o1	MITF TRPM1 HTS 91 (no result: PAX8 inh HTS, EWS-Fli block, Wnt act)
